# Rows were chosen to be rich in hits. Some 4.3% of all compounds tested hit in one or more screens of this group.
# ADAM10 inh: inhibits human ADAM10; O14672; recombinant ADAM10, EDANS/DABCYL FRET peptide cleavage, 3 h; inhibition, % at 7 µM; 370,000 compounds, 0.62% hits; AID 720582;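 active means inhibition above a per-campaign cutoff equal to the mean of compounds falling between control-based bounds plus 3 SD, cut at about 20% in these data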;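 further: 0% = DMSO wells while the 100% control is not disclosed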
# GRIN3A LBD mod: NR3A (human) ligand-binding domain modulation; NR3A LBD differential scanning fluorimetry, Tm shift; 0% = protein alone, 100% = glycine-bound protein; Tm shift relative to glycine control, % at 25 µM; 340,000 compounds, 2.5% hits; AID 1259313;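 active means melting temperature shift of at least 10% of the positive control shift, at one fixed dose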
# ADAM17 inh: inhibitors of human ADAM17; recombinant ADAM17, EDANS/DABCYL FRET peptide cleavage; 370,000 compounds, 0.83% hits; inhibition, % at 6.95 µM; P78536; AID 720648;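 active means inhibition above the mean of compounds lying between control limits plus 3 SD, set per campaign, cut at about 8.5% in these data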;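 further: 0% = DMSO-only wells as the low control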
# Target sequence (P78536 215-824 limits assumed): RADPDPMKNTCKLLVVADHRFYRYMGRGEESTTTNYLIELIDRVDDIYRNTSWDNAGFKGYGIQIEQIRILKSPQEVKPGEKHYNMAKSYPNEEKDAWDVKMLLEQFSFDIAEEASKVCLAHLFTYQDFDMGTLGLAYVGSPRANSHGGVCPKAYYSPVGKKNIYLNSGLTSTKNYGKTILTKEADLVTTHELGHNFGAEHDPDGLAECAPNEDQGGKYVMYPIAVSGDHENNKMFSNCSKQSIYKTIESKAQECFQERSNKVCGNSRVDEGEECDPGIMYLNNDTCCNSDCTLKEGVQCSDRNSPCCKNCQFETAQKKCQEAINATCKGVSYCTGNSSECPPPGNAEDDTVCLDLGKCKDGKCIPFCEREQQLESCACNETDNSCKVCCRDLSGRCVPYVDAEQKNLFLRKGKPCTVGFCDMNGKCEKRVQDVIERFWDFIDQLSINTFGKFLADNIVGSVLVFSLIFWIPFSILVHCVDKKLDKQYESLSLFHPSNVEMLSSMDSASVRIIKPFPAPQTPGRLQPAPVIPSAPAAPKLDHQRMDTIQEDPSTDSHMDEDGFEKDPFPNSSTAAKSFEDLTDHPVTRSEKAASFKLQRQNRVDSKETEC
# FAS-TE inh: FAS thioesterase (human) inhibition. inhibition, % at 15 µM. 360,000 compounds, 0.67% hits. P49327. AID 602261. recombinant FAS-TE, OMFH fluorogenic substrate, fluorescence endpoint;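 active means compounds whose normalised, plate-corrected inhibition of enzyme fluorescence in the single-dose primary screen is 50% or more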;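 further: 0% = DMSO with enzyme and 100% = substrate without enzyme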
# HGIII-sPLA2 inh: Inhibits HGIII-sPLA2 liposome hydrolysis, primary screen; Q9NZ20; QFRET BODIPY PC-A2 liposome hydrolysis, fluorescence; inhibition, % at 12.2 µM; 370,000 compounds, 0.56% hits;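 active means inhibition above mean plus 3 SD of compounds lying within the high and low control bounds, cut at about 19% in these data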;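 further: 0% = median of test compound wells and 100% = no enzyme DMSO wells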
# Active calls of the source: *; nt = no result shown.
SMILES,ADAM10 inh,GRIN3A LBD mod,ADAM17 inh,FAS-TE inh,HGIII-sPLA2 inh
COc1ccc(OC)c(CN2C(=O)CN(S(C)(=O)=O)CC2(C)c2nnnn2C2CCCC2)c1 (configuration not stated),-8,nt,-8,nt,-6
CC(=O)c1ccc(NC(=O)Nc2ccc3c(c2)N(C)C(=O)CS3)cc1,-13,19*,1,0,-43
O=C(O)c1sccc1S(=O)(=O)N1CCOCC1,-11,11*,-4,-9,4
CNC(=S)N1CCN(c2nc(-c3cccc(OC)c3)cs2)CC1,7,-6,2,4,4
CCc1ccc(C(=O)Cn2ccsc2=N)cc1,-4,39*,-3,-1,4
CCOC(=O)/C(=N\Nc1cc(C(F)(F)F)ccc1Cl)N(CC)CC,4,15*,4,15,4
CC(=O)Nc1ccc(C(=O)Nc2ccc(S(=O)(=O)N3CCOCC3)cc2)cc1,-8,31*,1,-3,8
CCOC(=O)c1sc(Nc2nc3c(F)cccc3s2)cc1C,-212,29*,-86,-9,9
CCCCN(C)C(=O)C1CCN(S(=O)(=O)c2ccc3[nH]c(=O)oc3c2)CC1,-1,nt,-3,nt,-3
COC(=O)CSc1nsc(SCC(=O)OC)c1C#N,4,-4,2,-6,-7
C=CCN1[C@@H](CC(C)C)COc2cccc(N3CCSCC3)c2S1(=O)=O,4,nt,0,nt,5
CCCC1CCC2(CCCN2CCOC(=S)Nc2ccccc2)CC1 (configuration not stated),2,nt,-5,nt,8
CC(C)=CCc1c(O)cc(O)c2c(=O)c3c(CC=C(C)C)c(O)ccc3oc12,nt,26*,nt,nt,nt
COCCNC(=O)CSc1ccc(-c2nc3ccccc3[nH]2)cn1,-165,-1,-67,-4,-2
COc1ccc(C2/C=C\CC(NC(=O)OCC3c4ccccc4-c4ccccc43)CC(=O)N2Cc2ccccc2F)cc1 (configuration not stated),nt,14*,nt,17,nt
COc1ccc(S[C@]2(C(=O)N3CCCC3)CC(=O)N(c3ccccc3OC)[C@@H]2c2ccc(OC)cc2)cc1,9,nt,7,nt,-10
O=C1/C(=C/c2ccc(O)c(O)c2)SC(=S)N1Nc1ccccc1,nt,16*,nt,19,nt
COC(=O)[C@]1(CNC(=O)Nc2ccc(C)c(Cl)c2)CC(=O)N(C)[C@@H]1c1ccccc1,4,nt,1,nt,-15
Clc1ccc(-c2nnc(-c3ccccc3)nc2-c2c[nH]c3ccccc23)cc1,9,7,0,-6,4
O=C(O)c1ccc(N=Nc2c(O)ccc3ncccc23)cc1,-9,12*,-2,24,-17
CC(C)CNC(=O)c1ccccc1NC(=O)CSCc1ccccc1,2,14*,-1,-1,-7
COc1ccc(NC(=O)Nc2cccc([N+](=O)[O-])c2)cc1Cl,17,32*,4,37,-34
O=C(CSc1ccc(-c2nc3ccccc3[nH]2)cn1)Nc1ccc(S(=O)(=O)NC2CC2)cc1,-64,21*,-16,9,-28
Nc1nonc1-n1nnc(C(=O)N/N=C/c2cccnc2)c1CSc1ccccc1,4,19*,0,3,2
COc1ccc(-c2csc(NC(=O)CN3C(=O)CCC3=O)n2)cc1OC,12,0,-1,-9,1
SMILES,ADAM10 inh,GRIN3A LBD mod,ADAM17 inh,FAS-TE inh,HGIII-sPLA2 inh
O=C(NC(=S)Nc1ccc(NC(=O)c2cccs2)cc1)c1cc2ccccc2o1,1,29*,-4,-7,7
CC(Sc1nnc(-c2ccco2)n1C)C(=O)Nc1nccs1 (configuration not stated),-1,21*,2,-10,-6
O=C(Nc1cccc(C(=O)N2CCOCC2)c1)c1cccnc1,6,11*,1,-6,9
O=C(COC(=O)c1c[nH]c2ccccc12)Nc1ccc([N+](=O)[O-])cc1,12,2,6,9,-9
O=S1(=O)CCSC[C@@H](CN2CCCC2)N1,-5,nt,4,nt,2
Cc1cc(N2CCN(CCO)CC2)n2nc(C)nc2n1,0,nt,0,nt,7
CCOC(=O)CC[C@@]1(C(=O)OCC)C[C@@H](CC(=O)NCCCN2CCCC2=O)C(=O)N2CCCC=C21,-9,nt,-1,nt,5
O=C(Cn1nnc(-c2ccccc2F)n1)Nc1ccc(F)cc1F,-3,nt,-1,nt,-18
